Measurements taken from PubChem BioAssay (NCATS).
Records with an inconclusive call do not appear. Active and inactive are the calls of the source. Calls follow the shape of the dose curve; as a rule, active = well fitted curve in the direction sought with a large enough effect; inconclusive = small, poorly fitted or top-dose-only effect, or another doubt; inactive = no such curve, though single readings can be large; an effect the other way counts as inactive or inconclusive.

Assays:
[1] = system: Zika virus NS2B-NS3 protease (linked construct); assay: Primary screen NINDS Rhodamine qHTS for Zika virus inhibitors (AID 1347160); also: nearly all actives have a fitted effect of over 55% in size
Procedure, shortened: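 In 10 mM Tris-HCl pH 8.0 containing 0.01% Tween 20, linked NS2B-NS3 protease (25 nM final) is exposed to test compounds for 15 min. Cleavage of 1.5 microM Rhodamine110 substrate is tracked by fluorescence over 15 min.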

[2] = qHTS to identify inhibitors of the type 1 interferon - major histocompatibility complex class I in skeletal muscle: primary screen against the NCATS Pharmaceutical Collection (AID 1347407);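 also: luminescence of HiBiT knocked into endogenous HLA-B as interferon-induced MHC class I level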; also: potency is read from the fitted curve at half-maximal effect
Procedure, shortened: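 Luminescence from HiBiT-tagged endogenous HLA-B*08:01 served as the read-out of IFN-beta-induced MHC class I in CRISPR-engineered C25cl48 myoblasts. Cells received 4 ng/ml IFN-beta plus compound (high final 46 uM, […]) for 24 h.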

[3] = qHTS to identify inhibitors of the type 1 interferon - major histocompatibility complex class I in skeletal muscle: primary screen against the NCATS Mechanism Interrogation Plate v5.0 (MIPE) Libary (AID 1347411); also: nearly all actives have a fitted effect of over 65% in size; also: potency is read from the fitted curve at half-maximal effect
Procedure, shortened: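 Immortalized human C25cl48 myoblasts with HiBit knocked into endogenous HLA-B*08:01 were stimulated with 4.0 ng/ml IFN-beta and exposed to compounds (11-point 1:3 titration, top 46 uM final) for 24 hrs at 37 C; HiBiT lytic luminescence measured.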

[4] = target: Protein phosphatase 1D (Homo sapiens) (UniProt O15297); assay: RapidFire Mass Spectrometry qHTS Assay for Modulators of WT P53-Induced Phosphatase 1 (WIP1) (AID 1347424);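 also: amount of dephosphorylated VEPPL-S-QETFS peptide product formed by WIP1; series mostly up to about 63 µM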
Chain of Protein phosphatase 1D (Homo sapiens) (O15297 whole entry, looked up): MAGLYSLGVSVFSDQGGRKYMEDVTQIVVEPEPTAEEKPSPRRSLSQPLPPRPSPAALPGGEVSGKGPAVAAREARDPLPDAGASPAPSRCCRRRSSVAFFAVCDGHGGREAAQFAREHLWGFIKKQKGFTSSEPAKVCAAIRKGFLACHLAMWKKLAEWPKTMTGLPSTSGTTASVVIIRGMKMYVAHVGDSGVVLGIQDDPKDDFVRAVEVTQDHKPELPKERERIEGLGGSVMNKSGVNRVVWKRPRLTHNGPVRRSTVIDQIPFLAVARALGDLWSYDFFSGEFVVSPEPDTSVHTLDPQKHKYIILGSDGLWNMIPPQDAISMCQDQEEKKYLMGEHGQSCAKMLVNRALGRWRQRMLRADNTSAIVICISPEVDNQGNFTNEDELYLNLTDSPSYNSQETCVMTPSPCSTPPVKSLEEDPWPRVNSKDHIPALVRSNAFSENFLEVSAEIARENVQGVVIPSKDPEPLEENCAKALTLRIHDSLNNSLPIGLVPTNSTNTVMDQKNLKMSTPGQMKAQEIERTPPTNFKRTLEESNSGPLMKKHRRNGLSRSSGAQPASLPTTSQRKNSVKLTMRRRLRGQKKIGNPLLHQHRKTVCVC
Procedure, shortened: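 WIP1 (10 nM final) was preincubated 1 h at room temperature with compounds in Tris-HCl pH 7.5, 30 mM MgCl2, TCEP, EGTA, BSA; 2 uM VEPPL-pS-QETFS phosphopeptide was added for 5 min, quenched with formic acid, and dephosphorylated product quantified by RapidFire MS.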

[5] = Primary qHTS for inhibitors of La Crosse Virus (LACV) - induced cell death in SH-SY5Y cells (AID 1508616);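 also: top concentration of the series differs between compounds; higher means more rescue of cells from virus-induced death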
Procedure, shortened: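 Luminescent ATP readout (ATPLite 1step, 5 min room temperature) measured rescue from LACV-induced death after 6 days of infection at 0.01 MOI; normalized to infected DMSO wells and uninfected DMSO wells.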

[6] = target: Calcium and integrin-binding protein 1 (Homo sapiens) (UniProt Q99828); assay: Primary qHTS for Identification of Calcium Integrin Binding Protein 1 (CIB1) Competitor (AID 1508620);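 also: GST tagged CIB1 binding a fluorescein labelled alphaIIb integrin peptide tracer; top concentration of the series differs between compounds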
Chain of Calcium and integrin-binding protein 1 (Homo sapiens) (Q99828 whole entry, looked up): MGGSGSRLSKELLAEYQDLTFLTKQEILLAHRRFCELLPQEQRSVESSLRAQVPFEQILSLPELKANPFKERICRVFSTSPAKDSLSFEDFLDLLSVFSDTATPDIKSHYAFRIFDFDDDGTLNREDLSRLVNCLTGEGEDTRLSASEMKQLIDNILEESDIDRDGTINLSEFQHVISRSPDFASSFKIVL
Procedure, shortened: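 Fluorescence polarization competition: CIB1-GST (1 uM final) preincubated with compound 15 min at room temperature, then FITC-labeled alphaIIb peptide (100 nM final) added for another 15 min. Polarization read at Ex 480/Em 540.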

[7] = Confirmatory screen NINDS Rhodamine qHTS for Zika virus inhibitors (AID 1347161); also: nearly all actives have a fitted effect of over 60% in size; also: potency is read from the fitted curve at half-maximal effect
Procedure, shortened: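 Rhodamine110-peptide cleavage (1.5 µM substrate) by 25 nM linked NS2B-NS3 enzyme at pH 8.0 (Tris, Tween 20), after 15 min RT preincubation with compounds; 15-min fluorescence change normalized to controls and Hill-fitted.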

[8] = Vero cells viability qHTS for Zika virus inhibitors (AID 1347167); also: potency is read from the fitted curve at half-maximal effect
Procedure, shortened: (§1)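 Counter-screen for cytotoxicity of hits from NS2B-NS3 protease qHTS. Overnight-attached cells (2.5 x 10^5 cells/mL, DMEM/4% FBS) were dosed in titration, incubated 24 to 48 hours, then assayed by CellTiter Glo.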

[9] = target: Protein phosphatase 1D (Homo sapiens) (UniProt O15297); assay: Rhodamine-PBP qHTS Assay for Modulators of WT P53-Induced Phosphatase 1 (WIP1) (AID 1347425)
Procedure, shortened: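 The read-out is the change in Rhodamine-PBP fluorescence (f1 - f0, ex 525/em 598 nm) as Pi is released, read each minute for 11 min. Final reaction: 5 nM WIP1, 10 uM phosphopeptide VEPPL-pS-QETFS, 10 uM Rh-PBP, 50 mM Tris-HCl pH 7.5, 30 mM MgCl2. Compound was preincubated with enzyme for 1 hour at room temperature.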

[10] = Validation qHTS assay for inhibitors of Activation Induced Cytidine Deaminase (AID): UDG Counterscreen signal (AID 1347427)
Procedure, shortened: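 Counterscreen read of UDG activity (2 U/mL, 4/3x) in the FRET deamination format with AID (1 uM, 4/3x), DJC20/DJC23 substrates (250 nM, 4x), 4 h at room temperature. NaOH stop, fluorescence at 560 ex/665 em.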

[11] = target: Single-stranded DNA cytosine deaminase (Homo sapiens) (UniProt Q9GZX7); assay: Validation qHTS assay for inhibitors of Activation Induced Cytidine Deaminase (AID): AID signal (AID 1347429)
Chain of Single-stranded DNA cytosine deaminase (Homo sapiens) (Q9GZX7 whole entry, looked up): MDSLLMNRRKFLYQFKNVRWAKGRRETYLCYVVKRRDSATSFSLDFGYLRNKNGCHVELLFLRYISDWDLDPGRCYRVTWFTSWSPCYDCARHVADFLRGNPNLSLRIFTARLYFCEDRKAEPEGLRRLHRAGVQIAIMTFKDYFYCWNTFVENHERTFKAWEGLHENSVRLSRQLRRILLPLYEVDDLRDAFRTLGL
Procedure, shortened: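 AID and UDG were combined and compounds added at final up to 114 uM, then DJC20/DJC23 FRET substrate was added for 4 hr at room temperature. NaOH was then added for 30 min before fluorescence was read at 540/590 nm.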

[12] = HepG2 cells viability qHTS for Zika virus inhibitors (AID 1347168); also: potency is read from the fitted curve at half-maximal effect
Procedure, shortened: as §1

[13] = system: Zika virus NS2B-NS3 protease (linked); assay: 384 well plate NINDS AMC confirmatory qHTS for Zika virus inhibitors (AID 1347163); also: nearly all actives have a fitted effect of over 50% in size; also: potency is read from the fitted curve at half-maximal effect
Procedure, shortened: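 Linked protease 5/30/60 nM final; cpds up to 1 mM final, ~15 min preinc. Substrate Ac-VKTGKR-AMC 30 microM final. RT, dark, 25 min; FI ex 355/em 460; normalized to no-enzyme/no-inhibitor ctrls.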

[14] = system: Zika virus NS2B-NS3 protease (linked construct); assay: 384 well plate NINDS Rhodamine confirmatory qHTS for Zika virus inhibitors (AID 1347164);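 also: fluorescence from protease cleavage of Ac-LKRR-rhodamine 110 substrate; potency is read from the fitted curve at half-maximal effect; nearly all actives have a fitted effect of over 65% in size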
Procedure, shortened: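 Enzyme (final 5/30/60 nM) + cpd (DMSO), ~15 min; add Ac-LKRR-Rd 10 microM final; 25 min RT, dark; FI ex 485/em 538; normalized to no-enzyme, no-inhibitor ctrls; aprotinin intraplate ctrl.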

[15] = qHTS to identify inhibitors of the type 1 interferon - major histocompatibility complex class I in skeletal muscle: primary screen against the NCATS LOPAC collection (AID 1347405);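 also: lytic HiBiT luminescence reporting HLA-B protein level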
Procedure, shortened: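 Immortalized human C25cl48 myoblasts with HiBiT knocked into endogenous HLA-B*08:01 were stimulated with 4.0 ng/ml IFN-beta and given compounds in a 7-point, 1:4.3 titration from 46 uM final; after 24 hrs, lytic HiBiT luminescence was read.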

[16] = qHTS for inhibitors of adenylyl cyclases using a fission yeast platform: a pilot screen against the NCATS LOPAC library (AID 1347410)
Procedure, shortened: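 Fission yeast qHTS: CHP2027 cells (AC9-GNAS-PDE4D2, fbp1-GFP), 5x10^6 cells/mL working density, EMM + His/Lys/Ura; LOPAC at up to 57 µM final; 18 h dark, 30C; GFP by laser cytometry. DPI positive control, DMSO vehicle.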

Measured: Potency

CCC1=C(C)CN(C(=O)NCCc2ccc(S(=O)(=O)NC(=O)NC3CCC(C)CC3)cc2)C1=O (stereo unspecified)
inactive: [1] | [2] | [3] | [4] | [5] | [6]

CCc1nc(N)nc(N)c1-c1ccc(Cl)cc1
inactive: [7] | [8] | [3] | [4] | [9] | [5] | [6]

OC(CN1CCN(c2cccc(Cl)c2)CC1)C(c1ccccc1)c1ccccc1 (stereo unspecified)
inactive: [1] | [10] | [11] | [5] | [6]

Cc1ccc(Nc2nccc(N(C)c3ccc4c(C)n(C)nc4c3)n2)cc1S(N)(=O)=O
inactive: [1] | [4] | [5] | [6]

COc1cc2c(N3CCN(C(=O)Nc4ccc(OC(C)C)cc4)CC3)ncnc2cc1OCCCN1CCCCC1
inactive: [1] | [3] | [4] | [6]

CN(c1nccc(=O)[nH]1)C1CCN(c2nc3ccccc3n2Cc2ccc(F)cc2)CC1
inactive: [1] | [2] | [4] | [9] | [5] | [6]

Cc1nc(-c2ccc(OCC(C)C)c(C#N)c2)sc1C(=O)O
active: [7] 31.2 µM
inactive: [8] | [12] | [2] | [3] | [4] | [9] | [5] | [6]

CC(C)C[C@H](NC(=O)[C@H](Cc1ccccc1)NC(=O)c1cnccn1)B(O)O
active: [12] 0.0466 µM | [2] 0.0745 µM | [3] 0.0415 µM
inactive: [1] | [8] | [4] | [9] | [5] | [6]

COc1ccc(C2(C#N)CCC(C(=O)O)CC2)cc1OC1CCCC1 (stereo unspecified)
inactive: [1] | [3] | [6]

Cc1ccc(NC(=O)c2ccc(CN3CCN(C)CC3)cc2)cc1Nc1nccc(-c2cccnc2)n1
inactive: [1] | [4] | [9] | [5]

O=c1c(O)c(-c2ccc(O)cc2O)oc2cc(O)cc(O)c12
inactive: [15] | [16] | [3] | [10] | [11] | [5] | [6]
active: [7] 12.6 µM | [13] 141 µM | [14] 50.1 µM

Cc1cc2c(s1)Nc1ccccc1N=C2N1CCN(C)CC1
inactive: [1] | [2] | [3] | [4] | [5] | [6]

Cc1nc(Nc2ncc(C(=O)Nc3c(C)cccc3Cl)s2)cc(N2CCN(CCO)CC2)n1
inactive: [1] | [13] | [4] | [9] | [5] | [6]
active: [8] 282 µM | [12] 79.4 µM

CC(C)c1ccc2c(c1)c(SC(C)(C)C)c(CC(C)(C)C(=O)O)n2Cc1ccc(Cl)cc1
active: [7] 1.56 µM | [13] 14.1 µM | [14] 14.1 µM
inactive: [12] | [16] | [10] | [11] | [6]

COc1c(O)cc2c(c1O)[C@@H]1O[C@H](CO)[C@@H](O)[C@H](O)[C@H]1OC2=O
inactive: [1] | [6]
